tested on: LRRK2; details: concentration: 1 μM, replicates: in singlicate; n = 1
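Further: KINOMEscan kinase panel screen.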

SMILES | %Inh [%]
Cn1cncc1C(=O)NC1CCN(c2ccnc(Nc3ccc(F)cc3)n2)C1 (centres unmarked) [GSK1379717] | 0
CC(C)c1cc(-c2ccc3c(N)n[nH]c3c2)nc(N)n1 [GSK2250882] | 0
COc1cccc(CNC(=O)NC2CCN(c3ccnc(Nc4ccc(F)cc4)n3)C2)c1 (centres unmarked) [GSK1379723] | 25
Cc1ccc(-c2nc(Nc3ccncc3)c3ccccc3n2)s1 [GSK189015] | 54
Nc1nccc(-c2c(-c3ccc(F)cc3)ncn2C2CCN(Cc3ccccc3)CC2)n1 [SB-219980] | 0
COc1cccc(C2=C(Nc3cc(Cl)c(O)c(Cl)c3)C(=O)NC2=O)c1 [SB-390767] | 55
Cc1ccc(NC(=O)Nc2ccc(Cl)c(C(F)(F)F)c2)cc1-c1ccc(C(=O)Nc2ccncc2)cc1 [GSK1398470] | 0
COc1ccc(Nc2nccc(N3CCC(NC(=O)c4cc5ccccc5s4)C3)n2)cc1 (centres unmarked) [GSK1379738] | 0
Cc1ccc(NC(=O)c2ccc(Cl)cc2)cc1-c1ccc(C(=O)Nc2ccncc2)cc1 [GSK1398467] | 100
FC(F)(F)c1ccccc1-c1cc(-c2c[nH]nc2-c2ccccn2)ccn1 [GW679396] | 1
CNc1cc(-c2ccc3c(N)n[nH]c3c2)nc(N)n1 [GSK2224810] | 0
Cc1nccc(-c2c(-c3ccc(F)cc3)ncn2CCCN2CCOCC2)n1.Cl [SB-282975] | 0
CS(=O)(=O)CCNCc1nc(-c2ccc3ncnc(Nc4ccc(OCc5ccccc5)c(Cl)c4)c3c2)cs1.Cl [GW582764] | 12
CS(=O)(=O)CCNCc1nc(-c2ccc3ncnc(Nc4ccc5c(cnn5Cc5ccccc5)c4)c3c2)cs1.Cl.Cl [GW569716] | 22
Cc1ccccc1Cn1ccn2c(=O)cc(N3CCOCC3)nc12 [GSK2269905] | 0
CNc1nc(-c2ccc3c(N)n[nH]c3c2)cc(N2C[C@@H](C(=O)Nc3ccccc3)CC[C@H]2C)n1 [GSK2298859] | 0
Cc1ccc(NC(=O)Nc2ccccc2)cc1-c1ccc(C(=O)Nc2ccncc2)cc1 [GSK1398471] | 0
COc1ccc(Nc2nccc(N3CCC(NC(=O)C(C)c4ccc(Cl)cc4)CC3)n2)cc1 (centres unmarked) [GSK1379812] | 0
O=C(Nc1n[nH]c2nc(-c3ccco3)c(Br)cc12)C1CCN(Cc2ccccc2)C1.O=C(O)[C@H](O)[C@@H](O)C(=O)O (centres unmarked) [SB-742034] | 0

SMILES | %Inh [%]
COc1ccc(CSc2nnc(-c3ccc4ncsc4c3)o2)cc1C(F)(F)F | 0
COc1nccc(-c2c(-c3ccc(F)cc3)ncn2CCCN2CCOCC2)n1 [SB-282852] | 0
CSc1ccc(-c2nc3n(c2-c2ccncc2)CCC3)cc1 [SKF-105561] | 0
CC(C)c1ccc(O)cc1Nc1ccnc2ccc(C(F)(F)F)cc12 [GW482059] | 51
c1ccc(-c2ccnc3[nH]ccc23)cc1 [SB-693578] | 44
O=C(Nc1n[nH]c2cc(-c3ccsc3)ccc12)C1CC1 [SB-732932] | 0
Fc1ccc(-c2nn3cccc(F)c3c2-c2ccncc2)cc1 [GW475620] | 24
CNC(=O)c1ccc(C)c(-n2c(C)cc(OCc3ccc(F)cc3F)c(Br)c2=O)c1 | 0
CCCCc1nn2ncccc2c1-c1ccnc(NC2CC2)n1 [GW684374] | 0
CC(=O)c1c(C)c2cnc(Nc3ccc(N4CCNCC4)cn3)nc2n(C2CCCC2)c1=O | 0
COC(=O)C(NC(=O)NC1CCN(c2ccnc(Nc3ccc(F)cc3)n2)C1)c1ccccc1 (centres unmarked) [GSK1379712] | 0
O=c1cc(N2CCOCC2)nc2n(Cc3ccccc3F)ccn12 [GSK2297428] | 0
COc1ccc(CSc2nnc(-c3ccc4nccn4c3)o2)cc1C(F)(F)F | 0
COc1cccc(NC(=O)Nc2ccc(C)c(-c3ccc(C(=O)Nc4ccncc4)cc3)c2)c1 [GSK1398474] | 0
O=C1NC(=O)C(c2ccc(Cl)cc2)=C1Nc1ccc(O)cc1 [SB-340867] | 0
COC(=O)c1cccc(NC(=O)NC2CCN(c3ccnc(Nc4ccc(OC)cc4)n3)C2)c1 (centres unmarked) [GSK1379746] | 0
Cc1c(Cn2c3ccccc3n3c(=O)cc(N4CCOCC4)nc23)cccc1C(F)(F)F [GSK2306394] | 33
Nc1cccc(-c2ccc3c(N)n[nH]c3c2)n1 [GSK2192730] | 0

tested on: LTK; details: concentration: 1 μM, replicates: in singlicate; n = 1

SMILES | %Inh [%]
Cn1cncc1C(=O)NC1CCN(c2ccnc(Nc3ccc(F)cc3)n2)C1 (centres unmarked) [GSK1379717] | 6
CC(C)c1cc(-c2ccc3c(N)n[nH]c3c2)nc(N)n1 [GSK2250882] | 0
COc1cccc(CNC(=O)NC2CCN(c3ccnc(Nc4ccc(F)cc4)n3)C2)c1 (centres unmarked) [GSK1379723] | 59
Cc1ccc(-c2nc(Nc3ccncc3)c3ccccc3n2)s1 [GSK189015] | 1
Nc1nccc(-c2c(-c3ccc(F)cc3)ncn2C2CCN(Cc3ccccc3)CC2)n1 [SB-219980] | 11
COc1cccc(C2=C(Nc3cc(Cl)c(O)c(Cl)c3)C(=O)NC2=O)c1 [SB-390767] | 96.8
Cc1ccc(NC(=O)Nc2ccc(Cl)c(C(F)(F)F)c2)cc1-c1ccc(C(=O)Nc2ccncc2)cc1 [GSK1398470] | 4
COc1ccc(Nc2nccc(N3CCC(NC(=O)c4cc5ccccc5s4)C3)n2)cc1 (centres unmarked) [GSK1379738] | 0
Cc1ccc(NC(=O)c2ccc(Cl)cc2)cc1-c1ccc(C(=O)Nc2ccncc2)cc1 [GSK1398467] | 19
FC(F)(F)c1ccccc1-c1cc(-c2c[nH]nc2-c2ccccn2)ccn1 [GW679396] | 5
CNc1cc(-c2ccc3c(N)n[nH]c3c2)nc(N)n1 [GSK2224810] | 0
Cc1nccc(-c2c(-c3ccc(F)cc3)ncn2CCCN2CCOCC2)n1.Cl [SB-282975] | 30
CS(=O)(=O)CCNCc1nc(-c2ccc3ncnc(Nc4ccc(OCc5ccccc5)c(Cl)c4)c3c2)cs1.Cl [GW582764] | 0
CS(=O)(=O)CCNCc1nc(-c2ccc3ncnc(Nc4ccc5c(cnn5Cc5ccccc5)c4)c3c2)cs1.Cl.Cl [GW569716] | 0
Cc1ccccc1Cn1ccn2c(=O)cc(N3CCOCC3)nc12 [GSK2269905] | 0
CNc1nc(-c2ccc3c(N)n[nH]c3c2)cc(N2C[C@@H](C(=O)Nc3ccccc3)CC[C@H]2C)n1 [GSK2298859] | 0
Cc1ccc(NC(=O)Nc2ccccc2)cc1-c1ccc(C(=O)Nc2ccncc2)cc1 [GSK1398471] | 0
COc1ccc(Nc2nccc(N3CCC(NC(=O)C(C)c4ccc(Cl)cc4)CC3)n2)cc1 (centres unmarked) [GSK1379812] | 27
O=C(Nc1n[nH]c2nc(-c3ccco3)c(Br)cc12)C1CCN(Cc2ccccc2)C1.O=C(O)[C@H](O)[C@@H](O)C(=O)O (centres unmarked) [SB-742034] | 11

SMILES | %Inh [%]
COc1ccc(CSc2nnc(-c3ccc4ncsc4c3)o2)cc1C(F)(F)F | 0
COc1nccc(-c2c(-c3ccc(F)cc3)ncn2CCCN2CCOCC2)n1 [SB-282852] | 0
CSc1ccc(-c2nc3n(c2-c2ccncc2)CCC3)cc1 [SKF-105561] | 31
CC(C)c1ccc(O)cc1Nc1ccnc2ccc(C(F)(F)F)cc12 [GW482059] | 0
c1ccc(-c2ccnc3[nH]ccc23)cc1 [SB-693578] | 0
O=C(Nc1n[nH]c2cc(-c3ccsc3)ccc12)C1CC1 [SB-732932] | 0
Fc1ccc(-c2nn3cccc(F)c3c2-c2ccncc2)cc1 [GW475620] | 8
CNC(=O)c1ccc(C)c(-n2c(C)cc(OCc3ccc(F)cc3F)c(Br)c2=O)c1 | 0
CCCCc1nn2ncccc2c1-c1ccnc(NC2CC2)n1 [GW684374] | 0
CC(=O)c1c(C)c2cnc(Nc3ccc(N4CCNCC4)cn3)nc2n(C2CCCC2)c1=O | 0
COC(=O)C(NC(=O)NC1CCN(c2ccnc(Nc3ccc(F)cc3)n2)C1)c1ccccc1 (centres unmarked) [GSK1379712] | 30
O=c1cc(N2CCOCC2)nc2n(Cc3ccccc3F)ccn12 [GSK2297428] | 21
COc1ccc(CSc2nnc(-c3ccc4nccn4c3)o2)cc1C(F)(F)F | 0
COc1cccc(NC(=O)Nc2ccc(C)c(-c3ccc(C(=O)Nc4ccncc4)cc3)c2)c1 [GSK1398474] | 23
O=C1NC(=O)C(c2ccc(Cl)cc2)=C1Nc1ccc(O)cc1 [SB-340867] | 0
COC(=O)c1cccc(NC(=O)NC2CCN(c3ccnc(Nc4ccc(OC)cc4)n3)C2)c1 (centres unmarked) [GSK1379746] | 15
Cc1c(Cn2c3ccccc3n3c(=O)cc(N4CCOCC4)nc23)cccc1C(F)(F)F [GSK2306394] | 11
Nc1cccc(-c2ccc3c(N)n[nH]c3c2)n1 [GSK2192730] | 0
